Calls of active or inactive are those of the source. The calls were made as follows: active = hit-call score of the fitted dose curve at least 0.9, where 1 is the maximum; inactive = score below 0.9.
target: human CK2 (alpha1/alpha2/beta) Other Protein Kinase, CSNK2A1 (gene 1457) (UniProt P68400); experiment: ERF_TW_ENZ_hCSNK2A1: Eurofins (ERF) Enzymatic Radiometric [10 uM ATP] Assay for human CK2 (alpha1/alpha2/beta) Other Protein Kinase
Description: ERF_TW_ENZ_hCSNK2A1 is a biochemical, single-readout assay that uses extracted gene-proteins in a cell-free assay. Measurements were taken 0.5 hour after chemical dosing in a 96-well plate. See CK2 (alpha1/alpha2/beta) Human Other Protein Kinase Enzymatic Radiometric Assay [10 uM ATP], Panlabs.ERF_TW_ENZ_hCSNK2A1 is an assay component calculated from the ERF_TW_ENZ_hCSNK2A1 assay. It is designed to measure enzyme activity using a type of enzyme reporter as detected by scintillation counting with radiometry technology.Data from the assay component ERF_TW_ENZ_hCSNK2A1 was analyzed at the assay endpoint, ERF_TW_ENZ_hCSNK2A1, in the positive analysis fitting direction relative to DMSO as the negative control and baseline of activity. Using a type of enzyme reporter, loss-of-signal activity can be used to understand changes in enzymatic activity as they relate to gene CSNK2A1. To generalize the intended target to other relatable targets, this assay endpoint is annotated to the kinase intended target family, where the subfamily is serine/threonine kinase.
CK2a1(h) is incubated with 20mM HEPES pH7.4, 0.15M NaCl, 0.1mM EDTA, 5mM DTT, 0.1% Triton X-100, 165 uM […], 10 mM MgAcetate and [gamma-33P-ATP] (specific activity and concentration as required). The reaction is 17 initiated by the addition of the Mg/ATP mix. […]

human CK2 (alpha1/alpha2/beta) Other Protein Kinase, CSNK2A1 (gene 1457), sequence (P68400 whole entry, looked up): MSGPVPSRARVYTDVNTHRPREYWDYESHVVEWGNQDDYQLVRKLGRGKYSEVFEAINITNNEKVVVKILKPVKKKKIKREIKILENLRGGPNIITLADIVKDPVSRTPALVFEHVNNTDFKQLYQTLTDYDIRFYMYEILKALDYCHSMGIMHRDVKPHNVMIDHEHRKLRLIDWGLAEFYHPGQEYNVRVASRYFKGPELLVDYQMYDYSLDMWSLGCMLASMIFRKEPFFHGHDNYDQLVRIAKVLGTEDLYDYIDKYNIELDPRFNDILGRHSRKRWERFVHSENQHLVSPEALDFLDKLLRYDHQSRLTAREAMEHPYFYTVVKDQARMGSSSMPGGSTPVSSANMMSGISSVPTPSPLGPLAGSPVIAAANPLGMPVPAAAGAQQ

Row | Compound | AC50
1 | O=C(/C=C/c1ccc(O)cc1)CC(=O)/C=C/c1ccc(O)cc1 | 2.25 µM (active)

From PubChem BioAssay AID2284072 (EPA ToxCast)
